# Laboratory results: PubChem BioAssay (EPA / NIEHS)
# Calls of active or inactive are those of the source. How the source made its calls: active means hit-call score of the fitted dose curve at least 0.9, where 1 is the maximum; inactive means score below 0.9.
# Experiment: ATG_PPRE_CIS: Attagene CIS-FACTORIAL HepG2 Assay for human Peroxisome Proliferator-activated Response Element (PPRE) (AID 2282958)
# Conditions: HepG2 PPRE cis-element reporter, Attagene transcription factor profiling; actives raise or lower the signal
# In short: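 HepG2, transient MRTU transfection (cis promoter elements, endogenous TFs). 24 h dosing. RNA → oligo(dT) RT → PCR → 6-FAM primer extension → HpaI digest → CE. Bidirectional fit vs DMSO.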
Structure (SMILES),outcome,AC50
CCOc1ccccc1OCC,inactive,
c1ccc2[nH]ccc2c1,inactive,
CC(=O)O[C@H](CC(=O)[O-])C[N+](C)(C)C,inactive,
CCN(CC)c1ccc(C(=C2C=CC(=[N+](CC)CC)C=C2)c2ccc(S(=O)(=O)O)cc2S(=O)(=O)[O-])cc1,inactive,
CCCCCCCCCCCCCOS(=O)(=O)O,,7.4 µM (active)
[Ca+2],inactive,
c1cc(C(c2ccc(OCC3CO3)cc2)c2ccc(OCC3CO3)cc2)ccc1OCC1CO1 (stereo not drawn),,100 µM (active)
CCn1c2ccccc2c2cc(N)ccc21,,100 µM (active)
C=C[C@@H](C)CCC=C(C)C,inactive,
O=C(O)CN(CCN(CC(=O)O)CC(=O)O)CCN(CC(=O)O)CC(=O)O,inactive,
COC(=O)OC,inactive,
Cc1c(Cl)c(=O)oc2cc(O)ccc12,inactive,
O=Cc1ccc(F)cc1,inactive,
C=C(C)C(=O)O,inactive,
CC(C)OP(=O)(CP(=O)(OC(C)C)OC(C)C)OC(C)C,inactive,
CCCCOCCOCCOCCOCCO,inactive,
COc1ccc(Nc2ccccc2)c(C)c1,,67.2 µM (active)
CCCC(C)C=O (stereo not drawn),inactive,
CC(=O)Nc1ccccc1O,inactive,

Structure (SMILES),outcome,AC50
COc1cc(C(C)(C)C)c(O)c(C(C)(C)C)c1,inactive,
CCCC(=O)C(C)=O,inactive,
O=C(O)c1cn(C2CC2)c2cc(N3CCNCC3)c(F)cc2c1=O,inactive,
Cc1ccc2ccccc2n1,inactive,
CC(C)=CCCC(C)=CCCC(C)=CCO,inactive,
O=C(Nc1ccccc1)c1cc([N+](=O)[O-])ccc1Cl,inactive,
N#Cc1ccccc1,inactive,
C[C@H]1C[C@@H]2[C@H]([C@@H](O)C[C@@]3(C)[C@H]2CC[C@]3(O)C(=O)CO)[C@@]2(C)C=CC(=O)C=C12,inactive,
COCCOCCOCCOCCOCCO,inactive,
O=C(O)CCCCC1CCSS1 (stereo not drawn),inactive,
C#C[C@]1(O)CC[C@H]2[C@@H]3CCC4=Cc5oncc5C[C@]4(C)[C@H]3CC[C@@]21C,inactive,
O=C(O)COCCN1CCN(C(c2ccccc2)c2ccc(Cl)cc2)CC1 (stereo not drawn),inactive,
CCCCN,inactive,
COC(=O)Cc1cccc2ccccc12,inactive,
O=Nc1ccc(Nc2ccccc2)cc1,inactive,
CC(C)=CCC[C@](C)(O)[C@@H]1CC=C(C)CC1,inactive,
CCN(CC)c1ccc2c(-c3ccccc3C(=O)O)c3ccc(=[N+](CC)CC)cc-3oc2c1,inactive,
CC(=O)[O][Al][O]C(C)=O,inactive,
Cc1cccc(Nc2ccccc2C(=O)O)c1C,,18.2 µM (active)
